Source: PubChem BioAssay
GalR3 antagonist – blocks the human galanin receptor 3; HEK293 GalR3-CNG cAMP membrane potential fluorescence; galR3 body fused to GalR1 C-terminus; inhibition, % at 3 µM; 360,000 compounds, 0.44% hits; AID 651719;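 active means inhibition above the screen-wide average plus 3 SD, cut at about 13% in these data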;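 further: forskolin and galanin both at EC90 stimulate the cells; cAMP rise reported by CNG channel membrane potential dye signal; 0% = forskolin plus galanin with DMSO and 100% = forskolin alone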
LRH-1 inv ag – NR5A2 inverse agonism in reporter assay | O00482 | HEK293T StAR-luciferase reporter, LRH-1 transfected, 24 h | 360,000 compounds, 0.13% hits | inhibition, % at 3.6 µM;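 active means inhibition above the mean inhibition of all tested compounds plus 3 SD, cut at about 73% in these data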;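 further: 0% = DMSO wells and 100% = reporter-only cells lacking LRH-1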
Target sequence (O00482 whole entry, looked up): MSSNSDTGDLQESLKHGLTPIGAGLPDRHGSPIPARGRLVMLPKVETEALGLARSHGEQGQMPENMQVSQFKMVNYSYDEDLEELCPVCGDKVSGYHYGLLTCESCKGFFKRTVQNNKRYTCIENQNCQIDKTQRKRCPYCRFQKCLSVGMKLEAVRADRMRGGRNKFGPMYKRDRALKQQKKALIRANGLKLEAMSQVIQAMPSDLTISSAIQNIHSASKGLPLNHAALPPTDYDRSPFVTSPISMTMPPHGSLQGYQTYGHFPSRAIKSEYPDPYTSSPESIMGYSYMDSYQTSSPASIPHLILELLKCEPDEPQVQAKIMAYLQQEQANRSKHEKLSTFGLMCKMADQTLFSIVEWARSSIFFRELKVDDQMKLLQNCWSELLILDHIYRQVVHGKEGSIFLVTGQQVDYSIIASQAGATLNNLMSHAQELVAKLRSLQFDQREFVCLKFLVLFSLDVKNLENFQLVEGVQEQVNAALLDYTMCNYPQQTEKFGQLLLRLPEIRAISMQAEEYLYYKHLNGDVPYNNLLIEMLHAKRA
NCOA1 inh – inhibitors of human steroid receptor coactivator 1 (SRC1). Q15788. HEK293 GAL4-SRC1 luciferase reporter, luminescence. inhibition, % at 3.6 µM. 360,000 compounds, 0.12% hits. AID 588354;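 active means inhibition above the campaign mean plus 3 SD, with each screening campaign given its own cutoff, cut at about 60% in these data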;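 further: 0% = DMSO treated cells and 100% = gossypol at 36 µM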
NCOA2 inhibitor – human SRC2 (NCOA2) inhibition; Q15596; HEK293 GAL4-SRC2 luciferase reporter, luminescence; inhibition, % at 9 µM; 370,000 compounds, 0.17% hits;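 active means inhibition above the mean inhibition of all tested compounds plus 3 SD, set per campaign, cut at about 52% in these data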;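 further: 0% = DMSO treated cells and 100% = cells given Gossypol at 36 µM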
COUP-TFII inh – NR2F2 (human) inhibition, primary screen | P24468 | inhibition, % at 8.6 µM | HEK293T NGFI-A luciferase reporter, luminescence | 370,000 compounds, 0.7% hits;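 active means inhibition above a per-plate cutoff, mean inhibition of test wells between control levels plus 3 SD, cut at about 38% in these data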;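 further: cells cotransfected with COUP-TFII expression vector driving the NGFI-A reporter; 0% = median of COUP-TF2 test wells and 100% = reporter-only cells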
SRC3 inh – inhibits human SRC3 coactivator; Q9Y6Q9; HEK293 GAL4-SRC3 luciferase reporter, luminescence; inhibition, % at 3.6 µM; 360,000 compounds, 0.17% hits; AID 588352;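 active means inhibition above a per-campaign cutoff, the mean of all compounds plus 3 SD, cut at about 60% in these data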;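 further: 0% = DMSO-treated cells and 100% = gossypol-treated cells at 36 µM; higher means less SRC3-driven luciferase light from the GAL4 reporter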
GalR3 antag conf – GalR3 (human) antagonism, confirmation; inhibition, % at 3 µM; shares compounds with GalR3 antagonist; AID 652245; 1,600 compounds, 59% hits; HEK293 GalR3 CNG cAMP biosensor, membrane potential fluorescence; galR3 fused to GalR1 carboxy tail; challenged with forskolin and galanin at EC90;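 active means inhibition above the primary screen's cutoff, the mean inhibition of all screened compounds plus 3 SD, cut at about 13% in these data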;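 further: 0% = forskolin plus galanin and 100% = forskolin alone with DMSO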
CNG parental – acts as nonspecific agonist in parental HEK-CNG cells | 1,600 compounds, 10% hits | activation, % at 3 µM | HEK293-CNG parental cells, cAMP membrane potential fluorescence; normalised: DMSO wells 0%, forskolin wells 100% | shares compounds with GalR3 antagonist; in the data active means activation above about 1.3%
Gal4-VP16 ctr – inhibits VP16 reporter, flagging COUP-TFII antagonist hits; shares compounds with COUP-TFII inh; HEK293 Gal4-VP16 luciferase reporter, luminescence; inhibition, % at 8.5 µM; 2,500 compounds, 25% hits; AID 687007; in the data active means inhibition above about 13%
NR2F2 inh conf – confirmation of human COUP-TFII (NR2F2) inhibitors; HEK293 NGFI-A luciferase reporter, luminescence; inhibition, % at 8.5 µM; 2,500 compounds, 45% hits; AID 687008; shares compounds with COUP-TFII inh;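 active means mean inhibition over three repeats above a set limit taken from the earlier primary screen, cut at about 38% in these data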;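 further: 100% = cells given the luciferase reporter alone without the COUP-TF2 vector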
An asterisk follows results filed as active; . = no result given. Sampled rows, rich in hits. Any-hit rate of the full collection: about 1.1%.

SMILES | GalR3 antagonist | LRH-1 inv ag | NCOA1 inh | NCOA2 inhibitor | COUP-TFII inh | SRC3 inh | GalR3 antag conf | CNG parental | Gal4-VP16 ctr | NR2F2 inh conf
CCOC(=O)COc1ccc(S(=O)(=O)NCc2ccncc2)cc1 | 110.2* | 14.5 | 0.0 | -6.3 | 48.8* | -3.6 | 110.8* | -0.2 | -8.1 | 16.8
O=C(NCc1ccc(F)c(F)c1)c1ccc(-c2ccc(F)c(F)c2)c2ccoc12 | -7.5 | 24.4 | 6.6 | -0.7 | 5.6 | 12.4 | . | . | . | .
Cc1nnsc1C(=O)NC1CCCc2c1cnn2-c1ccc(C(C)(C)C)cc1 (stereo unspecified) | 108.2* | 41.9 | 11.5 | 37.2 | 65.2* | 22.8 | 110.8* | 0.1 | -2.0 | 66.2*
CCOc1cc(CNc2ccc3c(c2)OCCO3)cc(Br)c1OC | . | 62.1 | 47.7 | 48.4 | 51.4* | 47.4 | -0.4 | 1.1 | -27.3 | 38.1*
COc1cc(=O)oc(C=O)c1C | -6.4 | . | . | 2.1 | -9.2 | . | . | . | . | .
Cc1ccc(-n2c(C)cc(/C=C3\SC(=O)NC3=O)c2C)cc1 | -8.1 | -113.1 | -166.7 | -3.6 | -3.1 | -94.4 | . | . | . | .
COc1cccc(CN(C)C(=O)c2cccc(NC(=O)CC3SC(N4CCCCC4)=NC3=O)c2)c1OC (stereo unspecified) | -3.5 | -13.5 | 11.8 | 27.4 | -8.3 | 4.9 | . | . | . | .
CSc1ccc(CN2CCN(Cc3ccc([N+](=O)[O-])cc3)CC2)cc1 | 84.3* | 37.9 | 24.9 | 21.0 | 51.3* | 20.8 | 103.9* | -0.3 | 2.7 | 46.1*
Cc1cc(OCC(=O)Nc2ccncc2)cc(C)c1Br | 64.9* | 34.5 | 19.4 | -0.7 | 58.0* | 21.0 | 61.9* | -0.1 | -3.4 | 36.6
CCCCCn1c(=O)[nH]c2cc(C(=O)N3CCN(Cc4ccc5c(c4)OCO5)CC3)ccc2c1=O | 98.9* | 43.6 | 14.8 | 14.1 | 58.2* | 10.1 | 106.4* | -0.9 | 1.6 | 64.4*
CC(C)(C)c1ccc(-n2ncc3c2CCCC3NC(=O)c2ccncc2)cc1 (stereo unspecified) | -4.5 | 18.9 | -26.5 | -0.8 | 7.9 | 19.7 | . | . | . | .
CCC(=O)/C=C1/Sc2ccccc2N1CC | -5.2 | 1.3 | -7.7 | -22.9 | -8.1 | -0.5 | . | . | . | .
C[C@@H]1CC=C[C@H]2[C@H]1C(=O)N(Cc1ccccc1)[C@H]2c1ccc2ccccc2c1 | . | 0.2 | 14.8 | -6.5 | -47.8 | 7.0 | -4.9 | 1.2 | . | .
Cc1cc(S(=O)(=O)NCc2ccncc2)c(C)cc1Br | 104.2* | 41.8 | 11.3 | 20.0 | 61.4* | 25.6 | 110.8* | -0.3 | 7.3 | 56.0*
O=C1C(=O)N(CCN2CCOCC2)C(c2ccccn2)/C1=C(/O)c1ccc(F)cc1 (stereo unspecified) | -1.9 | -21.9 | -16.4 | -11.1 | -15.5 | -6.2 | . | . | . | .
OC(c1ccc(F)cc1)c1nc(-c2ccncc2)cs1 (stereo unspecified) | 13.3* | 16.6 | 16.4 | -12.6 | 41.8* | 23.2 | 31.7* | -0.5 | -0.9 | 23.3
CC(C)[C@H](NC(=O)CC1CCCC1)C(=O)N1CCC[C@H]1C(=O)NCc1ccccc1 | -7.3 | . | . | -13.0 | -6.7 | . | . | . | . | .
COc1ccc(NS(=O)(=O)c2ccc(N3CCOCC3)c(N)c2)cc1 | 83.9* | 26.0 | 3.5 | 23.8 | 47.9* | 16.1 | 82.8* | -0.4 | -9.4 | 33.5
[C-]#[N+][C@]12C(=O)[C@H](C=C(Cl)[C@@]1(C)C=C)C(C)(C)[C@H]1C(=O)N(C)c3cccc2c31 | . | . | . | 18.3 | 12.5 | . | . | . | . | .
Cc1cccc(-n2ncc3c2CCCC3NC(=O)C2(C(N)=O)CC2)c1C (stereo unspecified) | 114.3* | 51.5 | 27.8 | 27.5 | 65.7* | 30.2 | 105.9* | -0.9 | 4.3 | 51.6*
COC(=O)C1CN(C2CCCC2)CCS(=O)(=O)N1Cc1ccc(F)cc1 (stereo unspecified) | . | . | . | 8.0 | -13.1 | . | . | . | . | .
Cc1cc(/C=C2/SC(=S)N(c3cccc(Cl)c3)C2=O)c(C)n1-c1cccnc1 | 89.8* | 35.7 | 11.6 | 2.0 | 64.9* | 10.6 | 15.1* | 0.1 | -21.8 | 64.3*
Cc1ncoc1C(=O)NC1CCCc2c1cnn2-c1ccc(C(C)(C)C)cc1 (stereo unspecified) | 101.6* | 35.9 | 22.1 | 15.7 | 60.3* | 40.9 | 110.8* | 0.0 | 6.8 | 65.3*
CCc1cc(C(=O)NC2CCCc3c2cnn3-c2cccc(C)c2C)n(C)n1 (stereo unspecified) | 99.3* | . | . | 12.0 | 64.4* | . | 102.4* | -0.3 | 9.2 | 66.2*
CCn1c(SCC(=O)Nc2ccccc2-c2ccccc2)nnc1-c1ccc(Cl)cc1 | . | . | . | -9.9 | -8.0 | . | . | . | . | .
SMILES | GalR3 antagonist | LRH-1 inv ag | NCOA1 inh | NCOA2 inhibitor | COUP-TFII inh | SRC3 inh | GalR3 antag conf | CNG parental | Gal4-VP16 ctr | NR2F2 inh conf
CCCNC(=O)c1cn(CC)c2cc(N3CCN(C(=O)c4ccco4)CC3)c(F)cc2c1=O | 0.8 | 8.0 | -17.2 | -13.8 | 17.2 | 4.4 | . | . | . | .
COCCN1CCN(C(=O)c2ccc3nc(Cc4ccc(OC)c(OC)c4)oc3c2)CC1 | 87.5* | 37.5 | 24.0 | 12.2 | 49.3* | 19.8 | 48.0* | -0.2 | -0.3 | 48.5*
C#CCCCN([C@H](C(=O)OC)C(C)C)S(=O)(=O)c1ccc(F)cc1Br | . | . | . | 9.4 | 16.2 | . | . | . | . | .
CCCCOc1ccc(C(=O)NC2CCCCN(Cc3ccc(C)cc3)C2=O)cc1 (stereo unspecified) | . | . | . | 19.0 | 39.5* | . | . | . | -11.6 | 25.3
COC(=O)[C@]12C[C@H](CC(=O)NCC34CC5CC(CC(C5)C3)C4)C(=O)N(Cc3ccco3)C1=C[C@H](C1CCCC1)O[C@@H]2C | . | . | . | -24.8 | 6.7 | . | . | . | . | .
CCOc1cc(S(=O)(=O)NCc2ccncc2)ccc1Cl | 102.2* | 44.2 | 18.2 | 0.7 | 74.5* | 18.8 | 126.0* | -0.5 | 10.0 | 63.0*
O=C(Nc1ccc(S(=O)(=O)Nc2ccc(F)cc2)cc1)c1ccc(CN2CCOCC2)cc1 | 67.4* | 34.8 | 23.8 | 32.2 | 72.8* | 33.0 | 109.5* | -1.3 | 8.7 | 61.8*
CCN1/C(=C/c2sc(-c3ccccc3C)c[n+]2C)Sc2ccccc21 | 50.5* | 90.0* | 42.5 | 35.4 | 90.4* | 79.7* | 72.2* | 2.2* | 16.2* | 86.4*
O=C1c2[nH]nc(-c3ccccc3)c2C(c2cccc(C(F)(F)F)c2)N1c1ccccc1 (stereo unspecified) | -8.0 | . | . | 9.5 | 9.1 | . | . | . | . | .
CCC(C)Nc1nc(C)nc2c1nnn2Cc1ccccc1 (stereo unspecified) | . | . | . | 0.9 | -0.7 | . | . | . | . | .
